# Bioassay records as filed in PubChem.
# JMJD2E inh: qHTS Assay for Inhibitors of Human Jumonji Domain Containing 2E (JMJD2E) | JMJD2E catalytic domain, FDH-coupled NADH fluorescence (FDH is formaldehyde dehydrogenase) | Potency, µM (highest dose often 57.1 µM), for inactives: at the top dose activity change, negative = inhibition, actives largely listed as inhibitors | actives 1.6% (n = 230,000) | AID 2147, 2009;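 further: potency means the concentration at half of the fitted maximal effect; 0% = wells with enzyme and -100% = buffer wells without enzyme; nearly all actives have a fitted effect of over 50% in size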
# Target sequence (B2RXH2 1-337 limits assumed): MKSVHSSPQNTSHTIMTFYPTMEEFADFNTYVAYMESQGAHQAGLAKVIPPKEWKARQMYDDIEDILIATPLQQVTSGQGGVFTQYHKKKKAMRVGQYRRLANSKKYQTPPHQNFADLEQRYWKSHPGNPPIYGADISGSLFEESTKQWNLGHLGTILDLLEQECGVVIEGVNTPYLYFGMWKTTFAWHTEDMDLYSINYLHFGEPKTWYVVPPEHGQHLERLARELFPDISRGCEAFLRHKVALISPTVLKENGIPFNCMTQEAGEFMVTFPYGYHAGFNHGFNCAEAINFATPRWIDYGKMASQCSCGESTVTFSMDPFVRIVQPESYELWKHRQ
# Coupling enz: qHTS Assay for Inhibitors of Fructose-1,6-bisphosphate Aldolase from Giardia Lamblia: Coupling assay counterscreen. activity change, negative = inhibition, % at 58.2 µM, hits read low. actives 0.67% (n = 290,000). coupling enzyme system counterscreen, AmpLite Red fluorescence. AID 2472, 2010; in the data active means activity change below about -30%
#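 Compounds tested against the coupling enzymes alone at 57.5 uM final; readout was AmpLite Red fluorescence (525/598 nm) after 20 min at RT.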
# RGS12 GoLoco inh: qHTS Assay for Inhibitors of RGS12 GoLoco Motif Activity (Red Fluorophore); Guanine nucleotide-binding protein G(i) subunit alpha-1 (Homo sapiens), P63096; Gai1:RGS12 GoLoco peptide FP, rhodamine, 10 min; Potency, µM (series often up to 61.6 µM), for inactives: top-dose activity, negative = inhibition, most hits filed as inhibitors; actives 0.44% (n = 230,000); AID 880, 2007; active means well fitted inhibition curve with a large enough effect, not every such curve was filed as active; inactive means no such curve, though single readings can be large or run the other way; further: potency means the concentration at half of the fitted maximal effect; nearly all actives have a fitted effect of over 30% in size
# NPSR antag: qHTS Assay for Antagonists of the Neuropeptide S Receptor: cAMP Signal Transduction. CHO-NPSR cells, cAMP TR-FRET, antagonist mode. Potency, µM (series often up to 38.3 µM), for the others: at the top dose activity change, negative = inhibition, actives largely listed as inhibitors. actives 1% (n = 220,000). AID 1461, 2008. Q6W5P4; active means well fitted curve in the direction sought with a large enough effect; inconclusive means small, poorly fitted or top-dose-only effect, or another doubt; inactive means no such curve, though single readings can be large; an effect the other way counts as inactive or inconclusive; further: potency means the concentration at half of the fitted maximal effect; nearly all actives have a fitted effect of over 50% in size
# Sfp PPTase inh: qHTS Assay for Inhibitors of Bacillus subtilis Sfp phosphopantetheinyl transferase (PPTase); 4'-phosphopantetheinyl transferase ffp (Bacillus subtilis), Q9F4F7; actives 3.5% (n = 310,000); Potency, µM, inactives show largest response in the series, negative = inhibition, hits mostly inhibitors; Biochemical Sfp PPTase activity, qHTS; AID 1490, 2009; active means well fitted curve in the direction sought with a large enough effect; inconclusive means small, poorly fitted or top-dose-only effect, or another doubt; inactive means no such curve, though single readings can be large; an effect the other way counts as inactive or inconclusive;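 further: the enzyme is Sfp with the accession as filed and its product quenches rhodamine fluorescence; potency means the concentration at half of the fitted maximal effect; 0% = enzyme reaction without inhibitor and -100% = no enzyme wells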
#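 Reaction rates are the 30-min fluorescence difference (ex 525, em 598 nm) in wells containing 15 nM Sfp, 5 uM rhodamine-CoA and 12.5 uM BHQ-2-YbbR at pH 7.6 with 10 mM MgCl2.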
# ALDH1A1 inh: qHTS Assay for Inhibitors of Aldehyde Dehydrogenase 1 (ALDH1A1); Potency, µM (highest dose often 75.3 µM), inactives show at the highest dose activity, negative = inhibition, hits mostly inhibitors; actives 7.3% (n = 220,000); Purified ALDH1A1, NADH fluorescence, propionaldehyde substrate;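 further: potency means the concentration at half of the fitted maximal effect; plate controls were no enzyme wells and a reference inhibitor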
# The depositor's hits bear a star; ? = inconclusive; nt = no result given; [ ] = remark or other dose. Shown are actives, neighbours in structure and some others; about 8.5% of the full set was active somewhere. Unless noted, the call rests on the fitted dose curve; in most records, active means well fitted inhibition curve with a large enough effect (not every such curve was filed as active); inconclusive means small, poorly fitted or top-dose-only effect, or another doubt; inactive means no such curve, though single readings can be large or run the other way. Unless noted, on the % scale 0 is the no-effect control and ±100 the full control effect.
SMILES,JMJD2E inh,Coupling enz,RGS12 GoLoco inh,NPSR antag,Sfp PPTase inh,ALDH1A1 inh
Cc1ccc(-c2csc(NC(=O)C3CC(=O)N(Cc4ccco4)C3)n2)cc1 (stereo unspecified),-2%,-2,5%,2%,1%,?
N#Cc1c(Nc2ccc(Cl)cc2)s[nH]c1=O,-12%,8,1%,-31%,50µM*,nt
N#Cc1cc([N+](=O)[O-])ccc1N1CCCC1,0%,3,5%,15%,1%,?
Cc1ccc(NC(=S)NCCc2ccccc2)nc1,-21%,-3,-9%,-30%,-9%,10µM*
CCN(CC)S(=O)(=O)c1cccc(NC(=O)c2cc3ccccc3o2)c1,-5%,-1,11%,-26%[46.1 µM],-1%,22µM*
CN(C)S(=O)(=O)c1ccc(Cl)c(NC(=O)COC(=O)C2CSC3(C)CCC(=O)N23)c1 (stereo unspecified),11%,1,-9%,13%,7%,?
COCCn1c(Cc2ccccc2)nnc1SCc1ccc([N+](=O)[O-])cc1,-1%,2,-10%,-7%[46.1 µM],7%,-4%
NS(=O)(=O)c1ccc(N=Nc2ccc[nH]c2=O)cc1,nt,nt,-27%[14.2 µM],nt,nt,?
Cc1cccc(NC(=O)/C(=C\c2ccc([N+](=O)[O-])o2)NC(=O)c2ccc(Cl)cc2)c1,3%,3,149%,-45%,12%,4.5µM*
COCc1[nH]nc2c1C(c1cccc(OC)c1)C(C#N)=C(N)O2 (stereo unspecified),-2%,1,3%,8%[7.67 µM],-7%,28µM*
CC(=O)NC1=NC(=O)/C(=C/c2cc(C)n(-c3ccc(NC(C)=O)cc3)c2C)S1,?,2,59%,-33%,45µM*,?
O=C(C1CCN(CCCc2ccccc2)CC1)N1CCCCC1,3%,-5,-30%,4%[46.1 µM],6%,14µM*
CC(=O)c1ccc2c3c(cccc13)CC2,?,1,-3%,1%[46.1 µM],6%,?
COc1ccc(/C=N/Nc2nnc(Cc3ccc(OC)c(OC)c3)c(=O)[nH]2)cc1OC,0%,0,-6%,7%,50µM*,-10%
c1ccc(-c2ccc(-c3nccc4ccccc34)[nH]2)cc1,?,-1,7%,?,50µM*,nt
O=C(c1ccc(Cl)nc1)N1CCN(S(=O)(=O)c2ccccc2)CC1,0%,2,0%,13%,6%,nt
N#C/C(=C\c1cccs1)C(=O)c1ccccc1Cl,?,0,41%,41%,28µM*,22µM*
O=C(O)c1ccc(NC(CSCc2ccc(F)cc2)C(=O)O)c([N+](=O)[O-])c1 (stereo unspecified),-7%,12,-3%,-3%[46.1 µM],20%,22µM*
COc1ccc(-n2c(C)nnc2SCC(=O)Nc2ccccc2F)cc1,nt,2,nt,nt,4%,nt
O=c1ccn([C@@H]2O[C@H](COP(=O)(O)O)[C@@H](O)[C@H]2O)c(=O)[nH]1,nt,nt,8%,nt,2%,-5%
CC1=NN(c2ccc(S(=O)(=O)O)cc2)C(=O)/C1=C\c1ccc(Cl)cc1,nt,nt,11%[14.2 µM],nt,nt,?
CC(=O)N1CCCc2cc(S(=O)(=O)CCC(=O)N3CCN(c4cccc(C)c4)C(C)C3)ccc21 (stereo unspecified),-21%,0,1%,-9%[46.1 µM],6%,18µM*
CCCCc1nc(Cl)c(CO)n1Cc1ccc(-c2ccccc2-c2nn[nH]n2)cc1,-1%,9,-3%,nt,9%,0%
CCOC(=O)C1=C(c2ccccc2)NC(=O)NC1c1ccc(O)c(Cl)c1 (stereo unspecified),nt,-3,nt,nt,-3%,nt
